Each structure is given as a SMILES string. “And” between values parts separate entries of the source, which are not always exact repeats. Equal entries are not always repeated. Records with an inconclusive call do not appear. A structure can be active in one record and inactive in another. The source made the active and inactive calls. Unless noted, calls come from the whole dose curve; as a rule, active = well fitted curve in the direction sought with a large enough effect in the repeat runs; inconclusive = weak or mixed curves; inactive = no such curve, though single readings can be large; an effect the other way counts as inactive or inconclusive.

From PubChem BioAssay (Tox21) come the findings set out here.

Assay [1] is described as follows: Caspase-3/7 induction in HepG2 cells by small molecules, qHTS assay (AID 1346978). Note: % is set by controls: 0 for no effect and ±100 for the full control effect; nearly all actives have a fitted effect of over 15% in size. The gist of the method: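 Caspase-3/7 induction was measured by Caspase-Glo 3/7 luminescence (30 min, room temperature) after a 17 hr compound exposure of wild-type HepG2 cells seeded at 2,000 per well and pre-incubated 5 hr.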
On the technique in general: Quantitative high-throughput screening tests each substance at several concentrations.

Assay [2] in a line: Caspase-3/7 induction in CHO-K1 cells by small molecules, qHTS assay (AID 1346980). Note: nearly all actives have a fitted effect of over 15% in size. Note: potency is the fitted concentration of half-maximal effect. The gist of the method: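 Luminescent Caspase-Glo 3/7 read (30min, room temperature) quantified apoptosis induction. Cells were wild-type CHO-K1, treated with compound for 17hr at 37 C and 5% CO2.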
A short description of assay [3]: Caspase-3/7 induction in HepG2 cells by small molecules, qHTS cell viability counter screen (AID 1346981). Note: series mostly up to about 92 µM; % is set by controls: 0 for no effect and ±100 for the full control effect; nearly all actives have a fitted effect of over 30% in size. The gist of the method:
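CellTiter-Fluor fluorescence measured viability in the same wells used for Caspase-Glo 3/7. HepG2 (wild type) at 2,000 cells/well were pre-incubated 5 hr, dosed, and given reagent at 16 hr, with 1 hr further at 37C.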

In assay [4] the target is Nuclear receptor subfamily 1 group I member 2 (Homo sapiens) (UniProt O75469). Description: Human pregnane X receptor (PXR) small molecule agonists, qHTS assay (AID 1346982). For activation: % is set by controls: 0 for no effect and ±100 for the full control effect. Note: nearly all actives have a fitted effect of over 35% in size. Note: potency is the fitted concentration of half-maximal effect. The essentials: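 Agonist mode: luminescence from ONE-Glo after 24 h compound exposure at 37C in HepG2 cells carrying hPXR-responsive CYP3A4 luciferase, plated in charcoal-stripped serum medium 5 h beforehand.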
Chain of Nuclear receptor subfamily 1 group I member 2 (Homo sapiens) (O75469 whole entry, looked up): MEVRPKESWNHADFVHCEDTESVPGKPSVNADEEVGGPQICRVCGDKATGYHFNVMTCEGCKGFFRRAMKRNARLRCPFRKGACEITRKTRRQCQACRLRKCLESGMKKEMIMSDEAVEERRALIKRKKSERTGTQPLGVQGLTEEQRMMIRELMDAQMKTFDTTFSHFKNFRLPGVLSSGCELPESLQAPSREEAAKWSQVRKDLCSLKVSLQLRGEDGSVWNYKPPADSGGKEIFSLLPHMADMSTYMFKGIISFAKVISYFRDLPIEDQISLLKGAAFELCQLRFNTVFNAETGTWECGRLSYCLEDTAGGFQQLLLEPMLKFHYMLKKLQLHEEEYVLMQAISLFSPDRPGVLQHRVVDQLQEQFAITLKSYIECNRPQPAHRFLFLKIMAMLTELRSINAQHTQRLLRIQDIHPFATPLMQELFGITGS

The target of assay [5] is Acetylcholinesterase (Homo sapiens) (UniProt P22303). The experiment in a line: Acetylcholinesterase (AChE) small molecule antagonists: colormetric cell-based qHTS assay (AID 1347395; calls by dose curve; note: % is set by controls: 0 for no effect and ±100 for the full control effect; nearly all actives have a fitted effect of over 30% in size). The gist of the method:
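Quantitative HTS in attached SH-SY5Y cells: 30 min compound exposure, then 90 min with acetylthiocholine and DTNB at 37 C; colour from thiocholine reports AChE activity.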

Assay [6] has the same target. The experiment in a line: Acetylcholinesterase (AChE) small molecule antagonists: enzyme-based qHTS assay (AID 1347397; calls by dose curve; note: % is set by controls: 0 for no effect and ±100 for the full control effect; nearly all actives have a fitted effect of over 55% in size). The settings on record: Potency: AChE enzyme activity inhibition. The gist of the method: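 Colorimetric DTNB readout of acetylthiocholine hydrolysis, 10 min at room temperature, after 30 min room-temperature exposure of 50 mU/mL recombinant human enzyme to compound; DMSO vehicle control.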

Assay [7] has the same target. The experiment in a line: Acetylcholinesterase (AChE) small molecule antagonists: fluorescence cell-based qHTS assay (AID 1347398; calls by dose curve; note: % is set by controls: 0 for no effect and ±100 for the full control effect; nearly all actives have a fitted effect of over 50% in size). The note with it: Potency: AChE activity. The gist of the method: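 Cellular AChE activity read as thiocholine from acetylthiocholine hydrolysis, detected by Thiolite Green fluorescence at 490/520 nm after 40 min at room temperature. Compounds were pre-incubated 30 min at 37 C on adherent SH-SY5Y cells.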

The target is the same in assay [8]. Description: Acetylcholinesterase (AChE) small molecule antagonists: enzyme-based qHTS assay with human liver microsomes (AID 1347399; calls by dose curve; note: % is set by controls: 0 for no effect and ±100 for the full control effect; nearly all actives have a fitted effect of over 60% in size). The settings on record: Potency: qHTS inhibition. The gist of the method: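 Recombinant human AChE (50 mU/mL in the enzyme mix) and human liver microsomes (0.25 mg/mL final) were preincubated with compound and NADPH (0.25 mg/mL final) for 30 min at 37 C. Acetylthiocholine/DTNB was then added; thiocholine was read colorimetrically after 10 min at room temperature.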

Assay [9] has as its target Cytochrome P450 2D6 (Homo sapiens) (UniProt P10635). The experiment in a line: Cytochrome P450 Family 2 Subfamily D Member 6 (CYP2D6) small molecule antagonists: luciferase reporter qHTS assay (AID 1671196). Note: nearly all actives have a fitted effect of over 50% in size. Note: potency is the fitted concentration of half-maximal effect. The essentials:
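CYP2D6 activity was followed as luminescence from its luciferin product after a 1 h NADPH-driven reaction at room temperature. Enzyme-substrate mix and compound were pre-incubated for 10 min, and the signal was read 20 min after adding detection reagent.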
A general note: A reporter such as luciferase makes a cellular process visible.

The target of assay [10] is Cytochrome P450 2C19 (Homo sapiens) (UniProt P33261). The experiment in a line: Cytochrome P450 Family 2 Subfamily C Member 19 (CYP2C19) small molecule antagonists: luciferase reporter qHTS assay (AID 1671197). Note: nearly all actives have a fitted effect of over 65% in size. Note: potency is the fitted concentration of half-maximal effect. The gist of the method:
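Compounds were tested on CYP2C19 activity via proluciferin conversion to luciferin. The 37C, 1 h reaction followed NADPH addition; detection reagent stopped it.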

The target of assay [11] is Cytochrome P450 2C9 (Homo sapiens) (UniProt P11712). The experiment in a line: Cytochrome P450 Family 2 Subfamily C Member 9 (CYP2C9) small molecule antagonists: luciferase reporter qHTS assay (AID 1671198). Note: potency is the fitted concentration of half-maximal effect; nearly all actives have a fitted effect of over 50% in size. The essentials:
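Enzyme-substrate mix preincubated with compound 10 min at room temperature; reaction started with NADPH regeneration solution, 1 h 37C. Luminescent luciferin product read after 20 min detection reagent.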

For assay [12], the target named is Cytochrome P450 1A2 (Homo sapiens) (UniProt P05177). The experiment in a line: Cytochrome P450 Family 1 Subfamily A Member 2 (CYP1A2) small molecule antagonists: luciferase reporter qHTS assay (AID 1671199). Note: nearly all actives have a fitted effect of over 50% in size. Note: potency is the fitted concentration of half-maximal effect. The gist of the method:
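Luminescence from luciferin formed by CYP1A2 from a proluciferin substrate, read 20 min after detection reagent. Compound was pre-incubated 10 min with enzyme-substrate, and reaction started with NADPH regeneration solution for 1 h at room temperature; furafylline control.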

Assay [13] concerns the target Voltage-gated inwardly rectifying potassium channel KCNH2 (Homo sapiens) (UniProt Q12809). The experiment in a line: Human Ether-a-go-go-Related Gene (hERG) channel small molecule antagonists: fluorescence cell-based qHTS assay (AID 1671200). The essentials: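 First, 1000 cells per well are seeded and cultured overnight at 37 C. Next, FluxOR II dye is loaded for 1 h at room temperature, protected from light. After 10 more minutes, stimulus is added and fluorescence is read.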
In general terms: The hERG channel carries a current that helps repolarise heart muscle cells.

In assay [14] the target is Cytochrome P450 3A4 (Homo sapiens) (UniProt P08684). Description: Cytochrome P450 Family 3 Subfamily A Member 4 (CYP3A4) small molecule antagonists: luciferase reporter qHTS assay (AID 1671201). The gist of the method: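 Enzyme and proluciferin substrate are mixed with test chemicals for 10 min, then NADPH regeneration system drives turnover for 1 h at room temperature. A detection reagent halts the reaction; luminescence after 20 min gives relative activity.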
Chain of Cytochrome P450 3A4 (Homo sapiens) (P08684 whole entry, looked up): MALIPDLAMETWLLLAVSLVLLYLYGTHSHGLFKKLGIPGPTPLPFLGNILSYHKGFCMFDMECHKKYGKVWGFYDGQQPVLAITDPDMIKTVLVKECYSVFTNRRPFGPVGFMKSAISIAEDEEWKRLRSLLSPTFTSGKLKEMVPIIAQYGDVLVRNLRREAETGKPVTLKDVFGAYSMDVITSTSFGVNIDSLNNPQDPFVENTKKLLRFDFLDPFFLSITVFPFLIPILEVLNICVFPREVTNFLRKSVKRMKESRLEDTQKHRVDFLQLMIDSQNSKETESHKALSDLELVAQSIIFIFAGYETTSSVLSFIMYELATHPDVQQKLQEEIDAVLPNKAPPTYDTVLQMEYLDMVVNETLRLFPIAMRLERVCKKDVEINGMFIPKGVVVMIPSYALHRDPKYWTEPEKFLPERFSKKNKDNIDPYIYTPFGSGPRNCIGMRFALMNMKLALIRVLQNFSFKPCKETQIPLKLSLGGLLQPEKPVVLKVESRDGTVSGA

The target of assay [15] is Nuclear receptor subfamily 1 group I member 2 (Rattus norvegicus) (UniProt Q9R1A7). Description: Rat pregnane X receptor (rPXR) activation by small molecules, qHTS assay (AID 1346983). Note: % is set by controls: 0 for no effect and ±100 for the full control effect; nearly all actives have a fitted effect of over 20% in size. The note with it: rPXR luciferase reporter cells, One-Glo luminescence, 24 h; stronger effect = higher value. The essentials: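 Luminescent readout (One-Glo luciferase, 30 min room temperature) followed 24 hr compound treatment at 37 C of rPXR cells plated 2,000 per well and preincubated 5hr; qHTS format with compounds delivered in DMSO.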

Assay [16] has as its target Nuclear receptor subfamily 1 group I member 2 (Homo sapiens) (UniProt O75469). The experiment in a line: CYP3A4 induction through human pregnane X receptor (PXR) by small molecules, qHTS assay (AID 1346984). Note: % is set by controls: 0 for no effect and ±100 for the full control effect; nearly all actives have a fitted effect of over 40% in size. The essentials: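 Read-out is luminescence after One-Glo addition, following a 3 hr, 37C incubation with Luciferin-IPA CYP3A4 substrate (3uM final). Before that, compounds were on DPX-2 cells (HepG2 co-transfected with PXR element plus CYP3A4-promoter luciferase) for 24 hr at 37C.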

Assay [17] shares this target. The experiment in a line: Human pregnane X receptor (PXR) activation by small molecules, qHTS assay (AID 1346985). Note: % is set by controls: 0 for no effect and ±100 for the full control effect; nearly all actives have a fitted effect of over 40% in size. The gist of the method: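 DPX-2 cells (HepG2 co-transfected with a PXR response element and a CYP3A4-promoter luciferase construct) were seeded at 2,000 per well, rested 5 hr at 37C, then exposed to DMSO-dissolved compounds for 24 hr. Activation was read as luciferase luminescence.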

Chain of Cytochrome P450 1A2 (Homo sapiens) (P05177 whole entry, looked up): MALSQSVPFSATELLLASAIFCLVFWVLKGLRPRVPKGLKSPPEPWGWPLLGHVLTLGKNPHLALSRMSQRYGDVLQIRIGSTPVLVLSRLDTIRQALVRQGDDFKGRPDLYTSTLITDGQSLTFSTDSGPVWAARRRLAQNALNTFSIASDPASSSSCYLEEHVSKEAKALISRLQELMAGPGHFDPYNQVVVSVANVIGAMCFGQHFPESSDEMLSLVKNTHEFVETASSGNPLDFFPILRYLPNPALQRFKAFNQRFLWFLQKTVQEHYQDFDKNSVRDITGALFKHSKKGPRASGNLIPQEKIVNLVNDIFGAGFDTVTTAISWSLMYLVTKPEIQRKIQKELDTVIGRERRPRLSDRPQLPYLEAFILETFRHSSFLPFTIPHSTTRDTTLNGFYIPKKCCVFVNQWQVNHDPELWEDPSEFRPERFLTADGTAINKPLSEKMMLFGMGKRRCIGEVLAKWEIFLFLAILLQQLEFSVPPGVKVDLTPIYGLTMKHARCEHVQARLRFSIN
Chain of Cytochrome P450 2C19 (Homo sapiens) (P33261 whole entry, looked up): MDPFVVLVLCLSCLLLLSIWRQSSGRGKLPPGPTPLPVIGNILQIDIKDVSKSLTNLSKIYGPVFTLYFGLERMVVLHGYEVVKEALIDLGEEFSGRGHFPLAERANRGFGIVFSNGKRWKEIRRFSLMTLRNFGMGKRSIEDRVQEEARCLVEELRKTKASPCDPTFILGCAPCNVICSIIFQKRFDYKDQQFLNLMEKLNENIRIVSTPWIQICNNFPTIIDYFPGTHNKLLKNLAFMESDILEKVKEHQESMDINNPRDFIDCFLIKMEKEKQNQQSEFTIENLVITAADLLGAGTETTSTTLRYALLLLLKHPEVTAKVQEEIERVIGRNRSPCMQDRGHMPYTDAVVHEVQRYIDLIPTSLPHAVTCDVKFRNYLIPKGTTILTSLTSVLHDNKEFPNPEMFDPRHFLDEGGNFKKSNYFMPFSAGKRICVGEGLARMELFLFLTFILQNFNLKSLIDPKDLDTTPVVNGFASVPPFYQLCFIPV
Chain of Cytochrome P450 2D6 (Homo sapiens) (P10635 whole entry, looked up): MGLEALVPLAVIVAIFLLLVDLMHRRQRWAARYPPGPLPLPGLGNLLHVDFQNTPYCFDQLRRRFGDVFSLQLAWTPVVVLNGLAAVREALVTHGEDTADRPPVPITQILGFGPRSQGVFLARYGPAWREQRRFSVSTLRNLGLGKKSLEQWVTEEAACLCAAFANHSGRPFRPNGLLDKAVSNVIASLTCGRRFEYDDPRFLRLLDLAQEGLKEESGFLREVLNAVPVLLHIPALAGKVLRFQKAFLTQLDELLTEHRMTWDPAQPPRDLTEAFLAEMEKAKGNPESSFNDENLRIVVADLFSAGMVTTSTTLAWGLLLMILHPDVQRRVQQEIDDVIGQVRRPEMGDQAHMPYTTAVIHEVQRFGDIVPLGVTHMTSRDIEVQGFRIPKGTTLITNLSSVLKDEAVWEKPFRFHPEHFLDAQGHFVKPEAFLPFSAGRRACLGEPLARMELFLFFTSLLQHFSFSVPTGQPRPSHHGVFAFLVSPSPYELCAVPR
Chain of Voltage-gated inwardly rectifying potassium channel KCNH2 (Homo sapiens) (Q12809 whole entry, looked up): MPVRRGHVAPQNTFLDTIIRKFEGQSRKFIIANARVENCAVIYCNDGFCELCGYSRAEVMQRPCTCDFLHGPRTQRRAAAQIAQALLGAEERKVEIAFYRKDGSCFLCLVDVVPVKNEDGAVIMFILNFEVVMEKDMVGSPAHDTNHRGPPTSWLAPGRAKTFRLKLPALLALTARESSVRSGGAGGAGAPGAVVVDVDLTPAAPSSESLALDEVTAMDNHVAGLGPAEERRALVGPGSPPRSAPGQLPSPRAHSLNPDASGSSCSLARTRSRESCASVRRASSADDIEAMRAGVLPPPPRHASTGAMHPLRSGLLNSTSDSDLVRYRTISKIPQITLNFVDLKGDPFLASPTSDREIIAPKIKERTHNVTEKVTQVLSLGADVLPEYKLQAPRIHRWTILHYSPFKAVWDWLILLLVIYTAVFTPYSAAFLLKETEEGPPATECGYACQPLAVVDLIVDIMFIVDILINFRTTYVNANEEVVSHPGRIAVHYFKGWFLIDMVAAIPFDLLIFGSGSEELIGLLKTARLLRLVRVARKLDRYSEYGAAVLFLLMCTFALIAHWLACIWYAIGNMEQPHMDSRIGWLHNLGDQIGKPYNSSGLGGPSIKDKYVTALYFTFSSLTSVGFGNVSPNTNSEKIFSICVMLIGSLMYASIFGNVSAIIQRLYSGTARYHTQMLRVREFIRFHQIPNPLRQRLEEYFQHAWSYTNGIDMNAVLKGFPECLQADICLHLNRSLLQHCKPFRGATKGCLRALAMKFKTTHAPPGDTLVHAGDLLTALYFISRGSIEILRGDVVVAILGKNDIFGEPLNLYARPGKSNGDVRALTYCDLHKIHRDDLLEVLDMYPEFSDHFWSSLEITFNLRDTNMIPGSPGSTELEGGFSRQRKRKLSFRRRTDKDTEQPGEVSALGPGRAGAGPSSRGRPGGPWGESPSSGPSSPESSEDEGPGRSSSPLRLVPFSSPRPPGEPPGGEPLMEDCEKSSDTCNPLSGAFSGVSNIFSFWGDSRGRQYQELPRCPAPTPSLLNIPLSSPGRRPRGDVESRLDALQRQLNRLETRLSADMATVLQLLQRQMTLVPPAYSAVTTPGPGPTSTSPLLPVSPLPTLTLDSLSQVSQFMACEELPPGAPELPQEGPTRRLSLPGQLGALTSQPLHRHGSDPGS
Chain of Cytochrome P450 2C9 (Homo sapiens) (P11712 whole entry, looked up): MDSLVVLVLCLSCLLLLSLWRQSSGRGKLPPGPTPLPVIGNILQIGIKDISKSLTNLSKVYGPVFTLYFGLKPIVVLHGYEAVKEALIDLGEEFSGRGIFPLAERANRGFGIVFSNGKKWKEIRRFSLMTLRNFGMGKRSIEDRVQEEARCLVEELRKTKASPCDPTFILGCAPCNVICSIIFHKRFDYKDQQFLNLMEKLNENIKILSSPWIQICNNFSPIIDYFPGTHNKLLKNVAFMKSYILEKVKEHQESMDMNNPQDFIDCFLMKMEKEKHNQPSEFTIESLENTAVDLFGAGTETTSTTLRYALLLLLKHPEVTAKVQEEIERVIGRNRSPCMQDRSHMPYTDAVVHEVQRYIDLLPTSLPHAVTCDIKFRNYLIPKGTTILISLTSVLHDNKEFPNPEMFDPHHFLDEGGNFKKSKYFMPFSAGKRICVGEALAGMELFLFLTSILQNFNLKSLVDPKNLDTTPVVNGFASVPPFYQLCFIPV
Chain of Acetylcholinesterase (Homo sapiens) (P22303 whole entry, looked up): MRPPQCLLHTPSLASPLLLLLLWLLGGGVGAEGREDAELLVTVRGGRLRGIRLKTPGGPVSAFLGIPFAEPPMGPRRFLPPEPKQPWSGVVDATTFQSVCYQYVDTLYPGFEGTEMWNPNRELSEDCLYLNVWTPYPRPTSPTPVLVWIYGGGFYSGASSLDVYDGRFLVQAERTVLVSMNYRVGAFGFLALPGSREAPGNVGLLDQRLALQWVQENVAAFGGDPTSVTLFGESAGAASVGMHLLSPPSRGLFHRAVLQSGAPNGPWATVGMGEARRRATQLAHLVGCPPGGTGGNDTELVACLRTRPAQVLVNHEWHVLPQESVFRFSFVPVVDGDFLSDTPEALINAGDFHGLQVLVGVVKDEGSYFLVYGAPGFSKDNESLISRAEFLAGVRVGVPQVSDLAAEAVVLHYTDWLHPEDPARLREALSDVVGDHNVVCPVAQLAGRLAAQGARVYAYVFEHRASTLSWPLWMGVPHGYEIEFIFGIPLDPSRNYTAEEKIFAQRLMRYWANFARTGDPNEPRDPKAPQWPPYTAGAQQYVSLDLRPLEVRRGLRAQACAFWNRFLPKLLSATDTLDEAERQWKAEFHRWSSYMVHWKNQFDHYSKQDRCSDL

As to `CCC(C)(c1ccc(O)cc1)c1ccc(O)cc1`, the Potency entry in assay [1], in [2], in assay [3], in assay [5], in assay [6] and in assay [7] was “inactive” in each case. Moreover, the Potency result in assay [8], in [9], in assay [10], in assay [12] and in [13] was “inactive” in each case. Also, the Potency was 12.2 µM (active) and 5.45 µM (active) in [4]; 28.2 µM (active) and 22.4 µM (active) in assay [11]; 10 µM (active) and 15.9 µM (active) in assay [14].
As for `CCOC(=S)S`, the Potency result in assay [1], in assay [3] and in [13] was “inactive” throughout. Moreover, the Potency in assay [2] is 61.1 µM (active).
`COP(=S)(OC)Oc1cc(Cl)c(Cl)cc1Cl`: the Potency result in assay [1], in assay [2], in assay [3], in assay [6], in assay [7] and in assay [8] was “inactive” each time. Also, the Potency result in assay [9] and in assay [13] was “inactive” each time. Besides, the Potency in assay [4] was 30.4 µM (active) and inactive; in assay [10], 19.9 µM (active) and 7.76 µM (active); in [11], 9.95 µM (active) and 7.76 µM (active); in assay [12], 15.8 µM (active) and 11 µM (active).
Take `CCCCCCCCC(=O)NCc1ccc(O)c(OC)c1`: the Potency result in assay [1], in [2], in assay [3], in assay [5], in assay [6] and in assay [7] was “inactive” each time. In addition, the Potency entry in assay [8] and in [13] was “inactive” in each case. For the same compound, the Potency in [4] is 27.3 µM (active) and inactive; in [9], 31.7 µM (active) and 17.4 µM (active); in assay [10], 4.9 µM (active); in [11] it was 2.52 µM (active) and 2.45 µM (active); in [12], 31.7 µM (active) and 27.5 µM (active).
As for `Cc1cc(Cl)ccc1OCCCC(=O)O`, the Potency result in assay [1], in [2], in assay [3], in assay [4], in [5] and in [6] was “inactive” each time. The Potency result in assay [7], in assay [8], in assay [9], in assay [12] and in assay [13] was “inactive” throughout. For the same compound, in assay [10], the Potency is 82.8 µM (active) and inactive.
As to `CC(C)(c1cc(Cl)c(O)c(Cl)c1)c1cc(Cl)c(O)c(Cl)c1`, the Potency result in assay [1], in [2], in [3], in [8], in assay [9] and in assay [12] was “inactive” throughout. Moreover, in assay [13], the Potency result is “inactive”. In addition, the Potency is 54.5 µM (active) and 43.3 µM (active) in assay [4]; 35.6 µM (active) and 28.3 µM (active) in assay [10]; 35.6 µM (active) and 31.7 µM (active) in assay [11].
Turning to `O=c1oc2ccccc2c(O)c1C(CC(O)c1ccc(-c2ccc(Br)cc2)cc1)c1ccccc1` (stereo not given), the Potency result in [1], in assay [2], in [3], in assay [4], in assay [5] and in assay [6] was “inactive” in each case. Also, the Potency entry in assay [7], in assay [8], in assay [9], in [12] and in assay [13] was “inactive” each time. Also, the max activation in assay [15] is -5.73% (inactive). In addition, the call in assay [16] and in assay [17] was inactive. Also, the Potency in assay [11] is 3.37 µM (active) and 3.47 µM (active).
